# Among all 290,000 compounds or so, about 27,000 (9.3%) were called active. No stated cut-off is given here; in the data, active means inhibition mostly above about 28% (no sharp cut-off); inactive means mostly below about 43%. Many of the other results were omitted from the sample, so actives are more common in it than they were.
# Assay: A qHTS for Small Molecule Inhibitors of Shiga Toxin; further: 0% is about no effect
# Conditions: Vero cells, Shiga toxin protein synthesis inhibition reporter; at 38.7 µM, hits give high values
row,SMILES,inhibition
1,COc1ccc(-c2csc(NC(=O)COC(=O)c3ccc(Br)o3)n2)cc1,92.3% (active)
2,CC(C)(COC(=O)Nc1ccccc1)COC(=O)Nc1ccccc1,35.2% (inactive)
3,O=C(c1ccc(Cl)cc1)c1cnc(Nc2ccccc2)s1,25.6% (inactive)
4,CCc1c(C)sc(NC(=O)c2cccs2)c1C(N)=O,107% (active)
5,O=C(C[C@H]1C(=O)N(c2ccc(F)c(F)c2)C[C@@H]1Cc1ccccc1)Nc1ccccc1,-3.22% (inactive)
6,COc1cccc(NC(=O)c2nn(-c3ccc(OC)cc3OC)c(=O)c3ccccc23)c1,-8.21% (inactive)
7,O=C(COC(=O)CCC(=O)c1cccs1)NCc1ccco1,-12.8% (inactive)
8,CN1/C(=C\C(=O)c2oc3ccccc3c2N)C(C)(C)c2ccccc21,14.5% (inactive)
9,COc1ccc(CNC(=O)c2nnn(CC(=O)Nc3cc(C)cc(C)c3)c2N)cc1,-9.11% (inactive)
10,CCn1c(SCc2cccc(C(=O)O)c2)nnc1-c1ccc(Cl)cc1,7.08% (inactive)
11,C/C(=N\NC(=O)c1ccccc1C)c1ccc(N2CCOCC2)cc1,40.6% (inactive)
12,CCOc1ccc(NC(=O)C2CCN(C(=O)N3CCOc4ccccc43)CC2)cc1,7.11% (inactive)
13,O=c1oc2cc(O)ccc2cc1-c1ccc(F)cc1,70% (active)
14,O=C(Nc1ccc(C(=O)O)c(O)c1)c1ccccc1,2.52% (inactive)
15,CCOc1ccc(C(=O)COC(=O)c2ccc(-n3cnnn3)cc2)cc1,-9.12% (inactive)
16,CC1CCN(c2ccc(C(=O)Nc3nnc(C4CC4)s3)cc2[N+](=O)[O-])CC1,1.09% (inactive)
17,CN(C)S(=O)(=O)c1cccc(C(=O)OCC(=O)N2CCCC2=O)c1,-2.45% (inactive)
18,COc1ccccc1CNC(=O)C1CCN(S(=O)(=O)c2ccc3c(c2)CC(C)N3C(=O)C2CC2)CC1 (centres undefined),-10.2% (inactive)
19,Cc1cc(NC(=O)CCC(=O)N(Cc2ccccc2)C(C(=O)NC2CCCC2)c2ccc(C)o2)no1 (centres undefined),11.3% (inactive)
20,CC1CCN(C2=NC(=O)/C(=C/c3cn[nH]c3-c3ccccc3)S2)CC1,-0.314% (inactive)
21,O=C(COc1ccc(Cl)cc1Cl)N/N=C/c1ccccn1,8.65% (inactive)
22,c1ccc(CSc2nnc(-c3ccco3)c(-c3ccco3)n2)cc1,-7.92% (inactive)
23,COc1ccc(CCNS(=O)(=O)c2cccc([N+](=O)[O-])c2)cc1,-8.39% (inactive)
24,CC(C)(C)OC(=O)N/N=C/c1ccc(C(=O)O)cc1,51.6% (active)
25,CCOC(=O)C(=O)Nc1nc(-c2ccccc2)c(CC)s1,-12% (inactive)

row,SMILES,inhibition
1,CCOc1ccc(C(=O)Nc2cc(OC)ccc2OC)cc1,25.5% (inactive)
2,CC(=O)c1cc(C#N)c(SCC(=O)C(C)(C)C)nc1C,89.1% (active)
3,C/C(=C\C(=O)c1cccnc1)Nc1ccc(C)c(C)c1,43.6% (inactive)
4,O=C(NCCCc1ccccc1)C(=O)c1c[nH]c2ccccc12,34.9% (inactive)
5,NS(=O)(=O)c1ccc(NC(=S)NC(=O)c2cccc(Br)c2)cc1,4.4% (inactive)
6,COC(=O)Cn1cnc2scc(-c3ccc(C)c(C)c3)c2c1=O,-16.4% (inactive)
7,Cc1ccc(C(=O)NC(=S)Nc2ccc(N3CCOCC3)cc2)cc1,30% (inactive)
8,COc1ccc(-c2cc(=O)oc3cc(OCC(=O)N(C)C4CCS(=O)(=O)C4)ccc23)cc1 (centres undefined),-5.59% (inactive)
9,CCCn1c(C)cc(/C=C(\C#N)C(=O)OCC(=O)Nc2cc(OC)c(OC)c(OC)c2)c1C,32.6% (active)
10,CC(C)c1c(C(=O)N/N=C/c2ccc(-c3ccccc3)cc2)nnn1-c1nonc1N,-5.37% (inactive)
11,CN1CCN(S(=O)(=O)c2cccc(C(=O)Nc3cccc(S(N)(=O)=O)c3)c2)CC1,13.4% (inactive)
12,Fc1ccc2nc(N3CCCCC3)sc2c1,82% (active)
13,Cn1c(SCC(=O)c2ccc(F)cc2)nnc1-c1ccccn1,21.4% (inactive)
14,COc1ccc(CCNC(=S)N2CCN(S(=O)(=O)c3ccc(Cl)cc3)CC2)cc1,-14.7% (inactive)
15,CS(=O)(=O)c1ccc2nc(NC(=O)C3CCCCC3)sc2c1,22.9% (inactive)
16,O=C(c1cc2ccccc2o1)N1CCN(Cc2ccccc2)CC1,22.5% (inactive)
17,Cc1ccc(S(=O)(=O)/N=C(/Nc2ccccn2)c2ccc(Cl)cc2)cc1,31.5% (active)
18,O=C(Nc1cccc(S(=O)(=O)Nc2ccc(Cl)cc2)c1)c1ccc2c(c1)OCCO2,11.3% (inactive)
19,COC(=O)c1cccc(N(C(=O)c2ccco2)C(C(=O)NC2CCCC2)c2ccco2)c1 (centres undefined),-1.98% (inactive)
20,CC(=O)N1c2ccc(S(=O)(=O)N3CCC(C(=O)NCc4ccc(F)cc4)CC3)cc2CC1C (centres undefined),-3.9% (inactive)
21,O=S(=O)(NCCc1ccncc1)c1ccccc1,-5.04% (inactive)
22,CCC1Oc2ccccc2N(CC(=O)NCCCN2CCN(CC)CC2)C1=O (centres undefined),-4.33% (inactive)
23,O=C(Cn1ncc2c3ccccc3n(Cc3ccccc3)c2c1=O)NCc1ccccn1,16.1% (inactive)
24,CCCCC(=O)Nc1ccc2c(c1)OCCO2,70.5% (active)
25,C/C(CC(=O)Nc1cccc(F)c1)=N\NC(=O)C(=O)NC1CCCCC1,-4.86% (inactive)

row,SMILES,inhibition
1,Cc1ccccc1N1CCN(C2CCCN(C(=O)c3ocnc3C)C2)CC1 (centres undefined),-9.46% (inactive)
2,Cc1ccc(NC(=O)NC(=O)N(C2CCCCC2)S(=O)(=O)c2ccccc2)cc1,0% (active)
3,Cn1c(SCc2ccc(F)cc2)nnc1-c1ccncc1,3.38% (inactive)
4,Cc1cc(C)cc(NC(=O)C2CCCN2S(=O)(=O)c2cccc3cccnc23)c1 (centres undefined),-0.303% (inactive)
5,O=C(NCCCc1ccccc1)c1cc(COc2c(F)cccc2F)on1,78.1% (active)
6,COc1cccc(NC(=O)NCc2ccc(F)cc2)c1,43.7% (active)
7,CC(C)c1cc(C(N)=O)c(NC(=O)c2cccc(COc3ccc(Br)cc3)c2)s1,199% (active)
8,N#Cc1nc(Cc2ccccc2)oc1NCCc1ccccc1,64.7% (active)
9,Cc1cc(NS(=O)(=O)c2ccc(NC(=O)C(C)Oc3cccc(C)c3C)cc2)nc(C)n1 (centres undefined),1.79% (inactive)
10,O=C(CSc1cccc[n+]1[O-])c1ccc(-c2ccccc2)cc1,142% (active)
11,COCCn1cnc2c1c(=O)n(CC(=O)NN)c(=O)n2Cc1ccccc1,14.2% (inactive)
12,CCOc1ccccc1/C=N/NC(=O)CNC(=O)COc1ccccc1,11.6% (inactive)
13,CC(C)CC(=O)N1CCN(Cc2cccc(Cl)c2)CC1,-12.6% (inactive)
14,CCN(CC)C(=O)C(=O)c1cn(CC(=O)NCc2ccc3c(c2)OCO3)c2ccccc12,-11.5% (inactive)
15,COc1ccc(N2CCN(S(=O)(=O)c3ccc4c(c3)NC(=O)C(C)C(=O)N4)CC2)cc1 (centres undefined),-6.85% (inactive)
16,O=c1cc(-c2ccc(O)cc2)oc2c(-c3cc(-c4cc(=O)c5c(O)cc(O)cc5o4)ccc3O)c(O)ccc12,-1.7% (inactive)
17,O=C(COc1cc2oc(=O)c3c(c2cc1Cl)CCC3)NCCCN1CCOCC1,-7.49% (inactive)
18,C=CCNc1nc(Nc2ccc(Cl)cc2)nc(OC)n1,71.3% (active)
19,Cn1c(COc2ccc(Cl)cc2)nc2ccccc2c1=O,46% (active)
20,Cc1ccc(NC(=O)CN2CCc3ccccc3C2)cc1C,17% (inactive)
21,CC1CCC(NC(=O)CN(C)S(=O)(=O)c2ccc3c(c2)c(=O)n(C)c(=O)n3C)CC1 (centres undefined),-2.58% (inactive)
22,CC(=O)C1C(c2ccc(Cl)cc2)NC(=O)NC1(O)C(F)(F)F (centres undefined),-1.27% (inactive)
23,CCOC(=O)c1csc(CCNC(=O)c2oc3c(Cl)cc(C)cc3c2C)n1,43.9% (inactive)
24,O=c1c2cc(-c3ccccc3)sc2nc2n1N=C(c1cccs1)CS2,100% (active)
25,CC(=O)c1ccc(S(=O)(=O)N(C)CCCC(=O)N(C)Cc2ccccc2F)cc1,-5.36% (inactive)

row,SMILES,inhibition
1,COc1ccc2nc(Nc3nc(-c4ccncc4)cs3)sc2c1,53% (inactive)
2,CN1C(=O)/C(=N/OC(=O)c2ccccc2Br)c2ccccc21,-3.77% (inactive)
3,CC(C)(C)NC(=O)NC(=O)COC(=O)C1c2ccccc2Oc2ccccc21,-5.17% (inactive)
4,O=C(CCC1CCCN(C(=O)c2ccc(F)c(F)c2)C1)N1CCN(c2ccccn2)CC1 (centres undefined),-25.9% (inactive)
5,Cc1ccc(C(=O)c2coc3ccc(O)c(CN(C)C)c23)cc1,-0.742% (inactive)
6,O=C(CSc1nc2ccccc2o1)N1CCN(c2ccc(Cl)cc2)CC1,-1.01% (inactive)
7,COc1ccc2c(C(=O)c3ccc(C)cc3)n(CCC(N)=O)[n+]([O-])c2c1,7.71% (inactive)
8,COc1ccc(C(=O)/C=C/c2ccc(OC3CSC3)cc2)cc1,2.97% (inactive)
9,C[n+]1cc(-c2ccccc2)oc1-c1ccccc1,88.6% (active)
10,CCc1[nH]nc(C(=O)N2CCCC(CO)(Cc3ccc(F)cc3F)C2)c1C (centres undefined),-13.8% (inactive)
11,Cc1ccc(S(=O)(=O)NCCC(=O)Nc2ccc(C)c(Cl)c2)cc1C,-2.35% (inactive)
12,c1ccc(-c2noc(-c3cccs3)n2)nc1,15% (inactive)
13,CN=C1S/C(=C\c2c(OC)cc(OC)cc2OC)C(=O)N1C,-8.5% (inactive)
14,O=C(CN(Cc1ccc(Br)cc1)S(=O)(=O)c1ccccc1)NCc1ccncc1,-14.3% (inactive)
15,Oc1c(Cl)cc(Cl)cc1/C=N/c1ncn[nH]1,-2.31% (inactive)
16,O=C(CSc1n[nH]c(-c2cccnc2)n1)Nc1ccc(Cl)cc1,-4.36% (inactive)
17,CCC(=O)OCCNc1nc(-c2ccccc2)nc2ccccc12,-14.7% (inactive)
18,COc1ccc(OCC(=O)N2CCOCC2)cc1,51.9% (inactive)
19,CCCCn1c(=O)c(C(C)=O)c(O)c2ccccc21,-12.1% (inactive)
20,O=C(c1ccc(Cl)c(S(=O)(=O)N2CCCCC2)c1)N1CCCCCC1,-21.7% (inactive)
21,Cc1ccc(CNC(=O)C(=O)c2cn(CC(=O)N3CCOCC3)c3ccccc23)cc1,79.4% (active)
22,CCOC(=O)c1csc(NC(=O)Nc2cccc(OC)c2)n1,-3.25% (inactive)
23,CC(NC(=O)c1cc(-c2ccccc2)on1)c1ccccc1 (centres undefined),0.984% (inactive)
24,Clc1nc(NC2CCCC2)nc(N2CCOCC2)n1,5.65% (inactive)

# — PubChem BioAssay AID2315 (National Center for Advancing Translational Sciences (NCATS), 2010)
